Screens: PubChem, National Center for Advancing Translational Sciences (NCATS)
Hits are enriched below; roughly 4.7% of the tested compounds scored in any of these assays.
D1 agonist = human D1 receptor agonism | P21728 | activation, % at 2 µM | AID 504660 | 1% of 360,000 active | HEK293 T-REx D1 cells, calcium flux, agonist mode; also: 0% is about no effect
Target sequence (P21728 whole entry, looked up): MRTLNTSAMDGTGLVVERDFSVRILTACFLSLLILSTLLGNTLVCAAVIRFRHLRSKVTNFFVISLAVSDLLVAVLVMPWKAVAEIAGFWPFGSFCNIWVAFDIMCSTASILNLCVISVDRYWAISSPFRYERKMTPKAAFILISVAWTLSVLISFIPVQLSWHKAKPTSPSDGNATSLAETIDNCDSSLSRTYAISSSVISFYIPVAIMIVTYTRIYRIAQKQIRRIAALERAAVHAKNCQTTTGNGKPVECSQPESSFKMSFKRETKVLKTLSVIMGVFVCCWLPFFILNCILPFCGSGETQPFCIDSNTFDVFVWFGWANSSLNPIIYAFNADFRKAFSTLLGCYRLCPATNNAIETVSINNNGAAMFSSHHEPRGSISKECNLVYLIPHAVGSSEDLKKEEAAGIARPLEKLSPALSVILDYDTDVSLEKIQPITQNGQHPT
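Tetracycline-induced HEK293 TREx D1 cells, force-coupled to calcium signalling, were dye-loaded with a no-wash calcium kit. Compound was pin-added after a 10 s baseline. Fluorescence was read kinetically at 1 cycle/s for 180 s, with calcium rises flagged as agonism.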
TRHR PAM = allosteric enhancers of human TRH receptor; P34981; TRHR cells, fluo-8 calcium fluorescence, EC20 TRH enhancement; enhancement, % at 2 µM; 0.66% of 360,000 active; AID 493056; in the data active = enhancement above about 30%; also: 0% is about no effect
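TRHR-expressing cells loaded with fluo-8 calcium dye were read kinetically (ex 480/em 530) during compound addition, then stimulated with an EC20 of TRH (10 nM final). Enhancement of the Gq-mediated intracellular calcium response was scored.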
D1 PAM = potentiators of human D1 dopamine receptor | P21728 | 0.036% of 360,000 active | HEK293 TREx D1 cells, calcium flux, dopamine EC20 potentiation | potentiation, % at 10 µM; in the data active = potentiation above about 30%; also: 0% is about no effect
D1 antag = antagonists of human D1 dopamine receptor; P21728; HEK293 TREx D1 cells, calcium flux, dopamine EC80; active compounds read low; activity change, negative = inhibition, % at 10 µM; 3.2% of 360,000 active; AID 504652; in the data active = activity change below about -30%; also: % is scaled to controls: 0 for no effect and ±100 for the full control effect
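Cells carrying a force-coupled, tetracycline-inducible human D1 receptor report calcium flux. Each well gets a 10 s baseline, compound with 180 s monitoring, then an EC80 dopamine stimulus with a second 180 s kinetic read.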
TRHR ag = activates the human TRH receptor. P34981. TRHR cells, calcium flux fluo-8, FDSS agonist mode. activation, % at 2 µM. 0.18% of 360,000 active; also: 0% is about no effect
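Read-out: compound-evoked intracellular calcium rise in TRHR cells, fluo-8 dye, kinetic FDSS fluorescence at 1 s/cycle following a 10-cycle baseline. Cells cultured overnight before dye loading (30 min–1.5 h, RT).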
Active calls of the source: *; . = not tested or not shown. Rule as the data show it, unless noted: active = activation above about 30%; inactive = the rest.

SMILES | D1 agonist | TRHR PAM | D1 PAM | D1 antag | TRHR ag
CCc1ccc(NC(=O)C2=CC=CN3CCS(=O)(=O)N=C23)cc1 | 0.0 | -1.3 | 7.0 | 8.9 | 0.1
CCC(=O)NC(c1ccco1)c1cc([N+](=O)[O-])c2cccnc2c1O (stereo not drawn) | 2.0 | -1.0 | -0.3 | -21.8 | 0.5
CC(NC(=O)c1cccnc1)C(c1cccs1)N1CCN(C)CC1 (stereo not drawn) | 3.0 | 7.6 | . | -38.7* | 0.3
CCN(C(=O)CSc1nc2ccccc2n1CC(=O)N(C)C1CCCCC1)c1ccccc1 | -1.8 | -4.5 | 0.8 | -7.0 | -1.3
CN1CC(=O)N(CC(=O)Nc2ccc(Cl)c(C(F)(F)F)c2)c2ccccc2C1=O | 2.9 | 1.8 | -4.4 | -3.6 | 0.3
COC(=O)c1cccc(NC(=O)Nc2ccc(Cl)cc2Cl)c1 | 15.8 | 0.7 | -2.9 | -42.9* | 1.8
Cc1ccc(-c2nnc(-n3nc(C)cc3C)c3ccccc23)cc1 | 1.5 | 30.5* | -8.1 | 0.3 | -1.8
CCOc1ccc(C(=O)N2CCC3(CC2)NCCc2[nH]cnc23)cc1 | 7.9 | 6.6 | -1.4 | 8.8 | -0.6
COc1ccc(CCN2C(=O)c3[nH]nc(-c4ccccc4O)c3C2c2ccc(OC)cc2)cc1 (stereo not drawn) | 0.5 | 10.3 | 3.0 | 6.4 | 0.5
Cc1ccc(/C=c2\sc3n(c2=O)CN(c2ccc(Br)cc2)CN=3)o1 | -0.2 | -8.8 | -11.3 | -38.9* | 0.5
C=CCn1c(SCc2ccc(C#N)cc2)nnc1-c1cccc(Cl)c1 | -3.7 | -0.3 | -3.2 | -39.5* | -1.9
CC(=O)c1cc(F)c(N2CCN(C(=O)COc3ccc(F)cc3)CC2)cc1C | 6.6 | -1.8 | -7.2 | -32.9* | -0.1
O=C1c2ccccc2NC(c2ccc(-c3ccccc3F)o2)N1O (stereo not drawn) | 0.4 | 36.1* | -3.0 | . | -0.7
COc1ccc(-c2[nH]c(-c3ccc4c(c3)OCO4)nc2-c2ccccc2)cc1 | 2.6 | -7.7 | -4.6 | -75.7* | -1.2
COC(=O)c1sc(-c2ccc(C(C)(C)C)cc2)cc1NC(=O)COCC(=O)O | 58.4* | -24.3 | -3.9 | -39.3* | 0.9
Cc1cccc(C(C)(C)C)c1OCCOCCN1CCCC1 | 4.7 | 4.0 | 8.0 | -7.4 | 0.3
CCOC(=O)c1cccc(NC(=O)CCCn2c(C)c3cnn(-c4ccccc4)c(=O)c3c2C)c1 | 9.3 | 3.9 | -2.2 | -3.9 | -1.9
Cc1cccc(NC(=O)CSc2nc3c([nH]c4ccccc43)c(=O)n2C)c1C | 1.6 | -4.7 | 0.6 | -51.2* | 0.0
CCN(CC)c1ccc2cc(-c3nc(-c4ccccc4F)no3)c(=O)oc2c1 | 203.7* | 4.2 | 2.1 | -13.3 | 65.0*
COc1ccc(CC(=O)Nc2nnc3n2CCS3)cc1 | 1.4 | 2.2 | 4.5 | 12.3 | 0.3
COCCN(C(=S)Nc1ccccc1OC)C1CCN(C(C)=O)CC1 | 1.0 | 10.2 | -4.8 | -34.6* | 0.3
O=[N+]([O-])c1ccc2nc(NS(=O)(=O)c3ccccc3[N+](=O)[O-])sc2c1 | 68.4* | -6.2 | . | -38.8* | 5.8
O=C(CSc1ncc2c(n1)-c1cc(Cl)ccc1N(Cc1ccccc1)S2(=O)=O)Nc1ccc(F)cc1F | 4.0 | 5.6 | 3.6 | 33.5 | 1.2
COc1ccc(-c2nc3cc(C)ccn3c2NCc2ccc3c(c2)OCO3)cc1 | 2.6 | -3.3 | -0.5 | -31.1* | -0.3
O=C1c2cccc3c(O)ccc(c23)C(=O)N1Cc1ccco1 | 271.5* | 33.2* | 0.5 | 6.2 | 234.9*
Cc1ccc(C)c(NC(=O)CN2CCCN(Cc3cccc(Cl)c3)S2(=O)=O)c1 | 5.8 | 1.0 | -1.9 | -78.6* | -0.5
N#Cc1ccc(-c2ccc(OCC(O)CN3CCCCC3)cc2)cc1 (stereo not drawn) | 15.8 | -3.9 | -10.1 | -16.0 | 2.5
S=C(NCCc1ccccc1)NC1CC2CCC(C1)N2Cc1ccccc1 (stereo not drawn) | 39.2* | 5.8 | -4.9 | -66.2* | 4.3
O=C(Nc1ccccc1)Nc1cc(Cl)cc(Cl)c1 | 22.7 | -10.7 | -13.7 | -26.9 | 1.6
